For some assays here: Results with a measured potency or affinity are listed apart.
How the values were obtained:
Set-up in all cases: scale not given: direction of the effect not stated beside the values
[1] = biological target: Protein translocase subunit SecA (Escherichia coli (strain K12)) (UniProt P10408); assay: Assay to Identify E. coli SecA ATPase Inhibitors; assay type: functional; conditions: 30 µM
[2] = biological target: T1, Ubiquitin-activating enzyme e1, putative (Leishmania donovani (strain BPK282A1)) (UniProt E9BSI1); assay: Leishmania donovani Ubiquitin Activating Enzyme (LdE1); assay type: functional; conditions: 30 µM
T1 sequence (whole entry): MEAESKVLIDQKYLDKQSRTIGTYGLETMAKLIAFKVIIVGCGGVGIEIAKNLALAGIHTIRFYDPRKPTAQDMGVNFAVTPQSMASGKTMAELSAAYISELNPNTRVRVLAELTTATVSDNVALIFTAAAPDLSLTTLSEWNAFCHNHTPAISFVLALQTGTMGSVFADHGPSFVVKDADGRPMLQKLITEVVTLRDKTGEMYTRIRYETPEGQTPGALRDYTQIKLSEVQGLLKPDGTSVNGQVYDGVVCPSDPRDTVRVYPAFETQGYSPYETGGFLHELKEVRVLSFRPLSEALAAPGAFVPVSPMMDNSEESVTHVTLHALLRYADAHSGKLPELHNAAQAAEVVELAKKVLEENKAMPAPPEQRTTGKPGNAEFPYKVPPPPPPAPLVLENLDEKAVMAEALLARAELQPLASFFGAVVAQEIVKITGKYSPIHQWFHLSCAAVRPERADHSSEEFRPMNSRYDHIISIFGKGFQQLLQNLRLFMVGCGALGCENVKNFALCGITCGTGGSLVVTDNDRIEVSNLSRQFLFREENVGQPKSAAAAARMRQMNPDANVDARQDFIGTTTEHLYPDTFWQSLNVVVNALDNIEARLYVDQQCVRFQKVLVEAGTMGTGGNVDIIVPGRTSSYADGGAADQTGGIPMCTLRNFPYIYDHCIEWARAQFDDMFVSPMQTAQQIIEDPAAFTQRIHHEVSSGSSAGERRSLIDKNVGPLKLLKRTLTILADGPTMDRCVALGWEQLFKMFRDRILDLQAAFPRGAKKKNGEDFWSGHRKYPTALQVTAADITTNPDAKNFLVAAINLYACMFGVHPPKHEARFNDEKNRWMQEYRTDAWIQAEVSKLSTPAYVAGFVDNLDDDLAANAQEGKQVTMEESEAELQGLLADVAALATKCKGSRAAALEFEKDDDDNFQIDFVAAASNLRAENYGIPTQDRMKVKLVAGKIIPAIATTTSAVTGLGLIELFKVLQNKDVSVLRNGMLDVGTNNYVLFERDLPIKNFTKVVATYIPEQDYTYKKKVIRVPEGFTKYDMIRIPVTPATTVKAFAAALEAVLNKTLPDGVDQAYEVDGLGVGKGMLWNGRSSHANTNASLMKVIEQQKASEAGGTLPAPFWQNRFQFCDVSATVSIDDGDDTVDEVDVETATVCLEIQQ

[3] = biological target: Sialic acid-binding Ig-like lectin 9 (Homo sapiens) (UniProt Q9Y336); assay: Hs-Siglec9 ALPHAscreen SOP 20170721; conditions: 10 µM
[4] = test system: Trypanosoma cruzi; assay: Trypanosoma cruzi phosphomannomutase and mannose-1-phosphate guanylyltransferase assay; assay type: functional; conditions: 10 µM
[5] = biological target: T2, Arginase-2, mitochondrial (Homo sapiens) (UniProt P78540); assay: in vitro enzyme assay to detect the production of urea directly proportional to the activity of Arginase II; assay type: functional; conditions: 33.3 µM; further: in the data most compounds retested in dose-response had high values
T2 sequence (whole entry): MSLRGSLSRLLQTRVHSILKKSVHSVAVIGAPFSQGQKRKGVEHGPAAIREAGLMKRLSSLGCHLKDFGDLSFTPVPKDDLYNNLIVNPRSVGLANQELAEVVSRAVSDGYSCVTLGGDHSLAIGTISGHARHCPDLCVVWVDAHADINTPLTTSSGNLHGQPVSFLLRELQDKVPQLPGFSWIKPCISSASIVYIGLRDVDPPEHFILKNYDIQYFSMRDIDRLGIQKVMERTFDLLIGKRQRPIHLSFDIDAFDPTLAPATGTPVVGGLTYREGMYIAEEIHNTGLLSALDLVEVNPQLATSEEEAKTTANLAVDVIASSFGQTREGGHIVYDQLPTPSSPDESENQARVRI

[6] = biological target: T3, Proteasome subunit beta (Trypanosoma cruzi) (UniProt O96673); assay: Trypanosoma cruzi proteasome chymotrypsin-like activity (TcProtChymo) assay.; further: in the data most compounds retested in dose-response had high values; assay type: functional; conditions: 9.37 µM
T3 sequence (whole entry): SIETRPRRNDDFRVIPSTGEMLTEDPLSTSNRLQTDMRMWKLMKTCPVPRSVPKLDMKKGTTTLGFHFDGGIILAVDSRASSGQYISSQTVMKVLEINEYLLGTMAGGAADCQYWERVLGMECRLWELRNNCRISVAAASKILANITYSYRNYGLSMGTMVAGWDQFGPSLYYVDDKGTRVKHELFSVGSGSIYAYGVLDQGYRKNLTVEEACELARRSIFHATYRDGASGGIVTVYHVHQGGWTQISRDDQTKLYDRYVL

[7] = organism: Homo sapiens; assay: To identify inhibition of the IFN signalling (Jak-Stat) pathway via expression of an eGFP reporter gene under the control of an IFN-stimulated response element (ISRE) containing MxA promoter.; assay type: functional; conditions: 30 µM
[8] = biological target: T4, Tyrosyl-tRNA synthetase, putative (Trypanosoma cruzi (strain CL Brener)) (UniProt Q4DSP6); assay: Trypanosoma cruzi tyrosyl tRNA synthetase (TcYRS) _High Tyrosine SOP; assay type: functional; conditions: 30 µM; further: in the data most compounds retested in dose-response had high values
T4 sequence (whole entry): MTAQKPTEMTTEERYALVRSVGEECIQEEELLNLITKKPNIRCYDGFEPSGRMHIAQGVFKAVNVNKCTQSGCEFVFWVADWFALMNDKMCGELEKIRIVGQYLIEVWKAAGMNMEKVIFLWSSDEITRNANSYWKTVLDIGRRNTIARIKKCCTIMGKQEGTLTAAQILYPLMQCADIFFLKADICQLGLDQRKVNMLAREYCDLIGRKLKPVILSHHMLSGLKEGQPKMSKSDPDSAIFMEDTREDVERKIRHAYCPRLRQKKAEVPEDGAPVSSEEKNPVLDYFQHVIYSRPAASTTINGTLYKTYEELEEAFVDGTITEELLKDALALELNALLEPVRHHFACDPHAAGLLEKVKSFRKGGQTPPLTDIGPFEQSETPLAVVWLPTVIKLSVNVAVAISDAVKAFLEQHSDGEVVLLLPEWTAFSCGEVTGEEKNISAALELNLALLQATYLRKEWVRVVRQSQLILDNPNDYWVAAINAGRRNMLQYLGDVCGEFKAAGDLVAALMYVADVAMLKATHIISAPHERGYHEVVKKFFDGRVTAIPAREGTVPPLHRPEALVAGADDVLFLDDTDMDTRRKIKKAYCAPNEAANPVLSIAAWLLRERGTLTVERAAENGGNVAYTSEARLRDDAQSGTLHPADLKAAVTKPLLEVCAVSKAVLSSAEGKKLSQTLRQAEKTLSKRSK

[9] = biological target: T4, Tyrosyl-tRNA synthetase, putative (Trypanosoma cruzi (strain CL Brener)); assay: Trypanosoma cruzi tyrosyl tRNA synthetase (TcYRS) SOP; assay type: functional; conditions: 30 µM
[10] = biological target: Chromo domain-containing protein 1 (Saccharomyces cerevisiae (strain ATCC 204508 / S288c) (Baker's yeast)) (UniProt P32657); assay: ScCHD-1 Enzyme Inhibition Assay; assay type: functional; conditions: 30 µM; further: in the data most compounds retested in dose-response had high values
Chain of Chromo domain-containing protein 1 (Saccharomyces cerevisiae (strain ATCC 204508 / S288c) (Baker's yeast)) (P32657 whole entry, the tested form may be a part): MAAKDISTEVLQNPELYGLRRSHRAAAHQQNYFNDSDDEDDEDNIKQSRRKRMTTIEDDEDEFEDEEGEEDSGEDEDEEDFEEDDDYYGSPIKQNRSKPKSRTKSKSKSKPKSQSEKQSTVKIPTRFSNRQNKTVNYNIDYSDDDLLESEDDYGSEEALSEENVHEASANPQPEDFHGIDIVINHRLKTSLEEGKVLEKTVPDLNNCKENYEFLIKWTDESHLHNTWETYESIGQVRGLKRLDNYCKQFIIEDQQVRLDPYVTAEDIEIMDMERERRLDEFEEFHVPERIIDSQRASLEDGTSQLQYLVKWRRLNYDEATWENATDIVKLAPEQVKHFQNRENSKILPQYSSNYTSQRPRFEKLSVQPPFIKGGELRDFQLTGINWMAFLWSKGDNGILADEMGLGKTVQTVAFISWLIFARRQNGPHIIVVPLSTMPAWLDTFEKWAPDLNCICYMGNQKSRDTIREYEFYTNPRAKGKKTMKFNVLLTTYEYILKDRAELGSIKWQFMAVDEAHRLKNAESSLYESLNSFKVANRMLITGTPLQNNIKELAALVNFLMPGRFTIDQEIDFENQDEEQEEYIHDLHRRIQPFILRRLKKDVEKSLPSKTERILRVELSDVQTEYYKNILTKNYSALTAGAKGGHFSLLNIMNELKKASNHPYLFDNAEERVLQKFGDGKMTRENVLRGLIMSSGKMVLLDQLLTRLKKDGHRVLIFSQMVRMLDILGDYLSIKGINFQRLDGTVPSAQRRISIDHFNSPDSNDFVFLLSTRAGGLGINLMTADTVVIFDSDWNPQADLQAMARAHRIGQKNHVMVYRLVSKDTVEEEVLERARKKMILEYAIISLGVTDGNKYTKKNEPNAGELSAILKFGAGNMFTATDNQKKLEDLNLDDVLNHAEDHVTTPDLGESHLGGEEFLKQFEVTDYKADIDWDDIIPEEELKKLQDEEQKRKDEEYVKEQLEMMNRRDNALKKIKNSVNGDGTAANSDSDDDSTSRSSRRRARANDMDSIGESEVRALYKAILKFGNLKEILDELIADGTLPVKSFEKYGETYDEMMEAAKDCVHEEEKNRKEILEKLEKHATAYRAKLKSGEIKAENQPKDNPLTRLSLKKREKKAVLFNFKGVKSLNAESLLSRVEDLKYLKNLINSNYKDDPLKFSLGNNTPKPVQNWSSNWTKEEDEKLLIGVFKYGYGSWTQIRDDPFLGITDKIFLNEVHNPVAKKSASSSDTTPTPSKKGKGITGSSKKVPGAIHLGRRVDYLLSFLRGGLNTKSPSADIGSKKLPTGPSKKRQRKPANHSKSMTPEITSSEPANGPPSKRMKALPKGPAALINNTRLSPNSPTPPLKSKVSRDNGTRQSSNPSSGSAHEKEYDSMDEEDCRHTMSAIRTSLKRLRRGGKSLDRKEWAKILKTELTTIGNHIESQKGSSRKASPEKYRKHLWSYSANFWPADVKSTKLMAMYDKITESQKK

Chain of Sialic acid-binding Ig-like lectin 9 (Homo sapiens) (Q9Y336 whole entry): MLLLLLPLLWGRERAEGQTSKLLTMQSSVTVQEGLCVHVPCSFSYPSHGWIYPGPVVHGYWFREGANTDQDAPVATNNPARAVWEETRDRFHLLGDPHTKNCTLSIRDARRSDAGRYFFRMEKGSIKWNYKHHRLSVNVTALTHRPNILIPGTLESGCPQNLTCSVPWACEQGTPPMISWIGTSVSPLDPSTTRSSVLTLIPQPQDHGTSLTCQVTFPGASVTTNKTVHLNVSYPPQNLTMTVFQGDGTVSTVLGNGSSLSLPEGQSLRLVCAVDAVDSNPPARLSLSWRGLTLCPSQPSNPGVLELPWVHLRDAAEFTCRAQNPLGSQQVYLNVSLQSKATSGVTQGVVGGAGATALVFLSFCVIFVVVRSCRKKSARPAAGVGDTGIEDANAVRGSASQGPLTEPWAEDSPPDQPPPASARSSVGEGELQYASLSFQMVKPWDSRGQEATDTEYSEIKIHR
Chain of Protein translocase subunit SecA (Escherichia coli (strain K12)) (P10408 whole entry): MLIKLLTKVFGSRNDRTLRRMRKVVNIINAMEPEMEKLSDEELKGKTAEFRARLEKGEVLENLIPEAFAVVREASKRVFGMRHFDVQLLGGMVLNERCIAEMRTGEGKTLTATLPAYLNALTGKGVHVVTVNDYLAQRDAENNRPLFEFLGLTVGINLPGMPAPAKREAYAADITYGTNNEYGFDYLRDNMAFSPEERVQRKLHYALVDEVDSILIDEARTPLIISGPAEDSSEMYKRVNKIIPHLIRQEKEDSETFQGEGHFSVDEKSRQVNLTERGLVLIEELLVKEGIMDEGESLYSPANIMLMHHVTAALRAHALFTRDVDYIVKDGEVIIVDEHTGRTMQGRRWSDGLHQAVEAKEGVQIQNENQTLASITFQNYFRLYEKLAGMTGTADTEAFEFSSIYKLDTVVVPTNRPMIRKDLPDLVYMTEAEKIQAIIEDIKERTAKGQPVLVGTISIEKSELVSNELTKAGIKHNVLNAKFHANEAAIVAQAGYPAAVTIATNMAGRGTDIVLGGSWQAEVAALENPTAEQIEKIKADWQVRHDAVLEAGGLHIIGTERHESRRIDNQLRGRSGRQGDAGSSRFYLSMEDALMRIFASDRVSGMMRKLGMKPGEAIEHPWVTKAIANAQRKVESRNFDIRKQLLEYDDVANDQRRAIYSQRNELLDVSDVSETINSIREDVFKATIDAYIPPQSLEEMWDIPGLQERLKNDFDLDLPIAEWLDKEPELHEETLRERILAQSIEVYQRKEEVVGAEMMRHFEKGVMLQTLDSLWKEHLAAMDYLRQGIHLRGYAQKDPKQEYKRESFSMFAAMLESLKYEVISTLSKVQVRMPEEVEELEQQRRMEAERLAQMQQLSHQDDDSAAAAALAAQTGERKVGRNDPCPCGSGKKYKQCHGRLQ

Structure (SMILES)	Percent Effect [1]	Percent Effect [2]	Percent Effect [3]	Percent Effect [4]	Percent Effect [5]	Percent Effect [6]	Percent Effect [7]	Percent Effect [8]	Percent Effect [9]	Percent Effect [10]
Cc1cc(S(=O)(=O)N2CCc3ccc(F)cc32)cc(C(=O)O)c1C	-5.32%	0%	7.12%	-1.81%	-3.99%	6.87%	-3.81%	-15.3%	-28.2%	-9.5%
Cc1ccc(-c2nc(CN3CCn4c(nnc4C4CC4)C3)cs2)o1	2.56%	0%	-11.3%	-0.0939%	-2.87%	16.3%	35.1%	5.26%	10.8%	-4.37%
O=C(c1ccc(OCC2CC2)nc1)N1CCCC(n2ccnc2)C1 (stereo not given)	-2.4%	12.8%	-6.85%	2.72%	6.97%	9.64%	5.6%	8.13%	22.9%	-4.73%
CC(=O)N1CCCn2nc(CNS(=O)(=O)c3cc(C)cs3)cc2C1	-6.27%	2.7%	-0.0396%	-2.42%	4.54%	4.11%	0.293%	4.79%	7.32%	3.74%
Cn1cnc2c1CCN(CCCc1ccccc1)C2	-5.94%	2.67%	4.07%	5.62%	-3.55%	4.16%	23.4%	7.89%	12.8%	-10.6%
Cc1cnn(CC2CN(CC(=O)NCc3ccccn3)CCO2)c1 (stereo not given)	-3.5%	8%	4.57%	4.62%	-4.88%	5.17%	2.48%	3.68%	10.3%	-8.5%
CCC1=N[C@@]2(CC[C@@H]3CN(C(=O)NCc4ccccc4)C[C@@H]32)C(=O)N1C	-5.59%	-6.49%	-0.715%	-3.02%	-2.02%	5.21%	6.81%	1.58%	-10.3%	0.585%
CN1CCN(C[C@@H]2CN(C(=O)c3ccccc3C#N)C[C@@H]2CO)CC1	-3.4%	10.8%	10.3%	7.86%	0.35%	3.42%	7.14%	4.79%	9.76%	0.408%
CCNc1cc2c(nn1)CCN(C(=O)c1ccc(CNC(C)=O)o1)C2	-4.81%	8%	4.09%	-1.81%	3.99%	6.36%	5.79%	3.68%	15.4%	-12.3%
c1ccc(CCNC2CCc3ncnn3C2)nc1 (stereo not given)	-0.356%	18.2%	-2.1%	-0.373%	-1.84%	11.8%	8.49%	11.8%	23.5%	-9.93%
CS(=O)(=O)c1ccc(NC(=O)NCc2ccc3c(c2)CCC3)cn1	-2.45%	0%	-3.31%	4.04%	-38.9%	-6.06%	4.37%	5.26%	8.43%	-1.11%
CC(Cn1cccn1)NC(=O)N1CCN(Cc2cccnc2)CC1 (stereo not given)	-6.34%	7.79%	1.46%	1.87%	-1.02%	11.2%	-5.12%	5.88%	23.5%	-16.2%
O=C1CCC(C(=O)NCc2nn(-c3ccccc3)c3c2CCC3)CN1 (stereo not given)	-6.78%	5.13%	-2.63%	-2.16%	-2.46%	1.96%	22%	1.44%	6.02%	0.942%
CC(C)N(Cc1nc2c(cnn2C)c(=O)[nH]1)c1ccccc1	-2.48%	10.3%	-5.08%	5.54%	4.1%	1.96%	7.17%	5.26%	18.1%	-3.23%
Cc1cnn(CC2CCCCN2CCCS(N)(=O)=O)c1 (stereo not given)	-1.01%	21.3%	-1.72%	-2.01%	3.55%	11.3%	8.53%	5.79%	-2.56%	-12.4%
CCOc1ncccc1NC(=O)NC1CCN(S(C)(=O)=O)CC1	-4.68%	2.6%	-7.28%	-6.34%	-6.76%	8.25%	25.1%	0.98%	4.71%	-11.6%
CN1[C@H](CN2CCCC2)C[C@@H]2CN(C(=O)c3cccn3C)CC[C@@H]21	-1.76%	-1.3%	1.42%	0.563%	-0.457%	0.944%	-0.498%	10.6%	12.5%	-6.06%
CC(Cn1cccn1)NC(=O)NCc1cccnc1OC1CCCC1 (stereo not given)	-2.7%	8%	-3.26%	4.42%	0.887%	8.06%	-10.3%	0.526%	10.3%	-8.77%
Cc1ccc(C(=O)N2CCCS2(=O)=O)cc1Cl	-1.08%	5.33%	-1.7%	-4.62%	3.1%	3.99%	-6.01%	0.526%	0%	-6.7%
Cn1cnc2c1CCN(Cc1cccc(OCC(N)=O)c1)C2	-0.391%	15.4%	-8.42%	7.42%	2.46%	15.3%	23.1%	3.35%	18.1%	-7.71%
Cc1ccc(F)cc1C(=O)N1C[C@@H](CN2CCOCC2)[C@@H](CO)C1	-9.2%	8.11%	5.12%	2.23%	4.54%	9.76%	2.21%	5.85%	9.76%	-3.39%
O=C1CC(c2ccncc2)C2(CCN(CCO)CC2)N1 (stereo not given)	-2.64%	3.9%	-0.555%	5.55%	-3.64%	8.91%	-9.49%	-0.526%	2.56%	17.5%
CCCc1cc(C(=O)N2CCOC(c3nc(-c4cccs4)no3)C2)no1 (stereo not given)	-3.79%	9.33%	6.29%	3.55%	2.21%	7.55%	17%	-12.7%	2.5%	-19.9%

From ChEMBL document CHEMBL3988442, “University of Dundee, Small-Polar-MMV Screening Library” (2021)
